Laboratory results as given in PubChem BioAssay (Tox21).
Values joined by “and” are separate entries in the source; they are usually repeats but may differ in a detail not shown here. Equal values may be shown once. Results filed as inconclusive are left out. More than one record can exist for a structure, and the calls need not agree. Active and inactive are the calls of the source. Unless noted, calls come from the whole dose curve.

How the values were obtained:
[1] = Nuclear factor erythroid 2-related factor 2/antioxidant responsive element (Nrf2/ARE) small molecule agonists: qHTS cell viability counter screen in human keratinocytes (AID 1919968; active = well fitted curve in the direction sought with a large enough effect in the repeat runs; an effect the other way counts as inactive or inconclusive; note: nearly all actives have a fitted effect of over 55% in size)
How it was run: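 KeratinoSens cells (HaCaT keratinocytes stably carrying an ARE-luciferase reporter) were seeded at 1,500 cells/well and rested 5 h at 37 C/5% CO2. They were then exposed to compounds in DMSO for 23 h. Viability was read by CellTiter-Fluor fluorescence after 1 h.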

[2] = Nuclear factor erythroid 2-related factor 2/antioxidant responsive element (Nrf2/ARE) small molecule agonists: luciferase reporter gene qHTS assay in human keratinocytes (AID 1919969); note: nearly all actives have a fitted effect of over 35% in size; note: potency is the fitted concentration of half-maximal effect
[3] = molecular target: Gonadotropin-releasing hormone receptor (Homo sapiens) (UniProt P30968); test: Human gonadotropin-releasing hormone receptor (GnRHR) small molecule agonists, calcium flux assay in GnRHR-HEK293 cells (AID 1920063); note: nearly all actives have a fitted effect of over 35% in size
How it was run: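 HEK293 cells stably expressing human GnRHR were plated 18 h at 37 °C, loaded with calcium dye 1 h at 37 °C, then given compound in agonist mode; fluorescence (Ex/Em 480/540) read kinetically for 3 min at 1 s intervals.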

[4] = molecular target: KiSS-1 receptor (Homo sapiens) (UniProt Q969F8); test: Human kisspeptin (KISS1R) small molecule agonists, calcium flux assay in KISS1R-HEK293 cells (AID 1920064; active = well fitted curve in the direction sought with a large enough effect in the repeat runs; an effect the other way counts as inactive or inconclusive)
How it was run: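 HEK293 cells stably expressing human KISS1R were plated 18 h at 37 °C, loaded with calcium dye for 1 h at 37 °C, then given compound by pin tool. Fluorescence (Ex/Em 480/540) was read kinetically for 3 min.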

[5] = G protein-coupled receptor (GPCR) small molecule agonists, calcium flux assay: HEK293 wild type cell line counter screen (AID 1920065)
How it was run: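 Cells were plated and cultured 18 h at 37 C/5% CO2, then loaded with calcium dye for 1 h at 37 C. Compounds in DMSO were pin-transferred in agonist mode, and fluorescence (Ex/Em 480/540) was read kinetically for 3 min at 1 s intervals.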

[6] = p53 small molecule agonists, cell-based qHTS assay with rat liver microsomes (AID 1963578)
How it was run: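 Metabolic activation is supplied by rat liver microsomes with NADPH (each 0.5 mg/mL final). p53RE-bla cells incubate with compound 16 h at 37 C; reporter activity is measured by LiveBLAzer fluorescence.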

[7] = p53 small molecule agonists, cell-based qHTS assay with human liver microsomes: qHTS cell viability counter screen (AID 1963579); note: nearly all actives have a fitted effect of over 45% in size; note: potency is the fitted concentration of half-maximal effect
How it was run: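 After the 460/530 nm beta-lactamase read, CellTiter-Glo was added to the same wells and luminescence measured after 30 min at room temperature, giving viability of p53RE-bla cells treated 16 h with compounds plus microsomes and NADPH.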

[8] = p53 small molecule agonists, cell-based qHTS assay with rat liver microsomes: qHTS cell viability counter screen (AID 1963580); note: nearly all actives have a fitted effect of over 45% in size; note: potency is the fitted concentration of half-maximal effect
How it was run: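 p53RE-bla HCT-116 cells (4,000/well) rested 5 h at 37 C, then given Tox21 compounds in DMSO with rat liver microsomes (0.5 mg/mL final) plus NADPH (0.5 mg/mL final) for 16 h at 37 C. Viability read by CellTiter-Glo luminescence after 30 min at room temperature.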

[9] = p53 small molecule agonists, cell-based qHTS assay: qHTS cell viability counter screen (AID 1963581); note: nearly all actives have a fitted effect of over 45% in size
How it was run: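 p53RE-bla HCT-116 cells were exposed to compounds for 16 h at 37 C; after the beta-lactamase FRET read in the same wells, CellTiter-Glo was added and luminescence (intracellular ATP) read after 30 min at room temperature.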

[10] = p53 small molecule agonists, cell-based qHTS assay (AID 1963582; active = well fitted activation curve with a large enough effect in the signal ratio in the repeat runs, not every such curve was filed as active; the % refers to the signal ratio)
How it was run: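 p53RE-bla beta-lactamase reporter cells rested 5 h at 37 C/5% CO2, then received compounds in DMSO by pin transfer and were incubated 16 h at 37 C. LiveBLAzer B/G FRET substrate was loaded for 2 h at room temperature before fluorescence reading.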

[11] = molecular target: 5-hydroxytryptamine receptor 2A (Homo sapiens) (UniProt P28223); test: 5-hydroxytryptamine receptor 2A (HTR2A) small molecule antagonists, cell-based qHTS assay (AID 1963586); note: nearly all actives have a fitted effect of over 45% in size
How it was run: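 Antagonist-mode intracellular calcium assay: DOI (4 nM) added after 5 min compound pre-incubation at room temperature to dye-loaded HTR2A-CHO cells. Fluorescence followed for 3 min, sampled every second.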

[12] = molecular target: 5-hydroxytryptamine receptor 2A (Homo sapiens) (UniProt P28223); test: 5-hydroxytryptamine receptor 2A (HTR2A) small molecule agonists, cell-based qHTS assay (AID 1963587); note: nearly all actives have a fitted effect of over 30% in size
How it was run: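 HTR2A-CHO cells, plated 18 h at 37 C/5% CO2, dye-loaded 1 h at 37 C; compounds in DMSO added by pin tool (agonist mode). Intracellular calcium flux read as kinetic fluorescence on FDSS over 2 min at 1 s intervals.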

[13] = molecular target: Muscarinic acetylcholine receptor M1 (Homo sapiens) (UniProt P11229); test: Cholinergic receptor muscarinic 1 (CHRM1) small molecule antagonists, cell-based qHTS assay (AID 1963588); note: nearly all actives have a fitted effect of over 40% in size; note: potency is the fitted concentration of half-maximal effect
How it was run: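 CHRM1-CHO calcium-flux assay, antagonist mode. Cells were seeded 18 h, dye-loaded 1 h at 37 C and given compound for 5 min at RT, then acetylcholine was added at 50nM. FDSS fluorescence was read 3 min; 15 concentrations, three runs.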

[14] = molecular target: Muscarinic acetylcholine receptor M1 (Homo sapiens) (UniProt P11229); test: Cholinergic receptor muscarinic 1 (CHRM1) small molecule agonists, cell-based qHTS assay (AID 1963589); note: nearly all actives have a fitted effect of over 35% in size
How it was run: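 CHO cells stably expressing human CHRM1, seeded 18 h at 37 C/5% CO2, dye-loaded 1 h at 37 C, then given compound in agonist mode; intracellular calcium fluorescence read kinetically at 1 s intervals. Fifteen concentrations, three independent runs.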

[15] = cAMP Responsive Elements (CRE) small molecule agonists, cell-based qHTS assay (AID 1963590)
How it was run: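 CRE-bla HEK 293T cells in DMEM with 10% dialyzed FBS, NEAA, pyruvate and 25 mM HEPES were plated 18 h at 37 C/5% CO2, then exposed to compounds in DMSO for 3 h before LiveBLAzer B/G FRET substrate addition.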

[16] = cAMP Responsive Elements (CRE) small molecule antagonists, cell-based qHTS assay (AID 1963591; active = well fitted inhibition curve with a large enough effect in the signal ratio in the repeat runs, not every such curve was filed as active; the % refers to the signal ratio)
How it was run: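 CRE-bla HEK293T cells were plated 18 h at 37 °C/5% CO2, pinned with compound in DMSO, then stimulated with NKH477 at 0.25 uM final for 3 h. LiveBLAzer B/G FRET substrate was added and plates incubated 2 h at room temperature.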

[17] = molecular target: Beta-2 adrenergic receptor (Homo sapiens) (UniProt P07550); test: Adrenergic beta2 receptor (ADRB2) small molecule antagonists, cell-based qHTS assay (AID 1963592); note: series mostly up to about 92 µM; nearly all actives have a fitted effect of over 50% in size
How it was run: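 Cells (CHO, stable ADRB2 overexpression) incubated 18-20hr at 37C; compounds added from DMSO; agonist mix (1nM isoproterenol, 100uM IBMX, 25uM Ro-20-1724) added; 0.5hr RT; d2-cAMP and anti-cAMP-cryptate added; 1hr RT; 665/615 nm read.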

[18] = molecular target: D(2) dopamine receptor (Homo sapiens) (UniProt P14416); test: Dopamine D2 receptor (DRD2) small molecule agonists, cell-based qHTS assay (AID 1963594); note: nearly all actives have a fitted effect of over 35% in size
How it was run: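 HEK293 cells stably expressing DRD2 were cultured 24 h at 37 C, then given Ro20-1724 (0.1 mM final) and compounds for 10 min at room temperature. NKH477 (200nM) was then added for 30 min. cAMP was read by HTRF.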

[19] = molecular target: D(2) dopamine receptor (Homo sapiens) (UniProt P14416); test: Dopamine D2 receptor (DRD2) small molecule antagonists, cell-based qHTS assay (AID 1963595; active = well fitted inhibition curve with a large enough effect in the signal ratio in the repeat runs, with a control signal flat; the % refers to the signal ratio)
How it was run: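 Stable D2 receptor HEK293 line, 24 h after seeding. Compound preincubated 10 min, then quinpirole (12 nM) with forskolin analogue NKH477 (200 nM), 30 min, room temperature. Detection by time-resolved FRET of cAMP.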

[20] = molecular target: Beta-2 adrenergic receptor (Homo sapiens) (UniProt P07550); test: Adrenergic beta2 receptor (ADRB2) small molecule agonists, cell-based qHTS assay (AID 1963593);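 note: CHO cells stably overexpressing human ADRB2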
How it was run: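 CHO cells stably over-expressing ADRB2 were plated overnight at 37C, then dosed with compounds plus a stimulation mix containing 100uM IBMX and 25uM Ro-20-1724 for 0.5hr at room temperature. cAMP was measured by HTRF competition, 1hr.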

Measured: Potency

Sequence of Muscarinic acetylcholine receptor M1 (Homo sapiens) (P11229 whole entry, looked up): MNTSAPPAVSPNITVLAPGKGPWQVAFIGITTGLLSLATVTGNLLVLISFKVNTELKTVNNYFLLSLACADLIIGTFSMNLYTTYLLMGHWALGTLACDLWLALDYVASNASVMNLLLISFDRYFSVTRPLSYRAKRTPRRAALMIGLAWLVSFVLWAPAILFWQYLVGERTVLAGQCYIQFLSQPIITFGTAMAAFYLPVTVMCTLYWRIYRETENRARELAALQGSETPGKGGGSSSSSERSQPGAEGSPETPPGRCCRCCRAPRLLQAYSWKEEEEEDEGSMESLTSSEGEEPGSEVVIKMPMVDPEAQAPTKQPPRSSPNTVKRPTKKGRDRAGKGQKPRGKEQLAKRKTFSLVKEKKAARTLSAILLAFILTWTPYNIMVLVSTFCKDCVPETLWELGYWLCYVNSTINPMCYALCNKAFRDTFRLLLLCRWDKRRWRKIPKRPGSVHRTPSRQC
Sequence of 5-hydroxytryptamine receptor 2A (Homo sapiens) (P28223 whole entry, looked up): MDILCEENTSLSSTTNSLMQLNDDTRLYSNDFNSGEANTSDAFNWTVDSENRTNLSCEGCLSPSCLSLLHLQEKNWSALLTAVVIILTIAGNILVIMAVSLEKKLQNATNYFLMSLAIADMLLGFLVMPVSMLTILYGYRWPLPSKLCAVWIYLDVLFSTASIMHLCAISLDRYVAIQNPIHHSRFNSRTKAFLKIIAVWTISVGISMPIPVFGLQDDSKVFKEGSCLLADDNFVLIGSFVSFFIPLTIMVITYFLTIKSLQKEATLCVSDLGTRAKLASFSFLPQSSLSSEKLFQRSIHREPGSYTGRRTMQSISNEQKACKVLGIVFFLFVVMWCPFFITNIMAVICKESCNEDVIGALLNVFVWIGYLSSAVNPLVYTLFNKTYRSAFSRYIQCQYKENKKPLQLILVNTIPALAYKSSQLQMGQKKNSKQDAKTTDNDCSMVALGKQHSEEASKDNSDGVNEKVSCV
Sequence of KiSS-1 receptor (Homo sapiens) (Q969F8 whole entry, looked up): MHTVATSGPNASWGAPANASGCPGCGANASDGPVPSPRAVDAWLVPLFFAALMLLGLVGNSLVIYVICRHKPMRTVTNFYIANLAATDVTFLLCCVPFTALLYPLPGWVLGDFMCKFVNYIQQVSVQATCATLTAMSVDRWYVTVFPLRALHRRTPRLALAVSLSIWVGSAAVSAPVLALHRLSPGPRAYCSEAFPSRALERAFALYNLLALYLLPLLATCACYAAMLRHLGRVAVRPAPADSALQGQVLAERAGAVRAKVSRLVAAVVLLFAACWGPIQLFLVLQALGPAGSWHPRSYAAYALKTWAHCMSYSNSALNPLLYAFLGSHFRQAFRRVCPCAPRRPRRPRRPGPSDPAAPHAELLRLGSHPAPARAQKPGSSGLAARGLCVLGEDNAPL
Sequence of Beta-2 adrenergic receptor (Homo sapiens) (P07550 whole entry, looked up): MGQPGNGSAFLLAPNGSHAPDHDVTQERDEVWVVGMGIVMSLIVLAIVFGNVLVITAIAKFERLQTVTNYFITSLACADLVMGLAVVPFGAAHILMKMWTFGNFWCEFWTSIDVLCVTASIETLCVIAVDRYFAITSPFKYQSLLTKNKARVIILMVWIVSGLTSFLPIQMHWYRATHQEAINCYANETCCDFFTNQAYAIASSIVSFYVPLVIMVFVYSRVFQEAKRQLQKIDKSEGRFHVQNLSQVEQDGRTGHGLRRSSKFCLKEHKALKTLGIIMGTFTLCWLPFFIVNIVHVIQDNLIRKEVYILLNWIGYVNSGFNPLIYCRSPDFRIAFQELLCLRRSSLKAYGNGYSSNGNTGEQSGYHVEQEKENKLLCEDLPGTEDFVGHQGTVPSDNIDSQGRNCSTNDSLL
Sequence of D(2) dopamine receptor (Homo sapiens) (P14416 whole entry, looked up): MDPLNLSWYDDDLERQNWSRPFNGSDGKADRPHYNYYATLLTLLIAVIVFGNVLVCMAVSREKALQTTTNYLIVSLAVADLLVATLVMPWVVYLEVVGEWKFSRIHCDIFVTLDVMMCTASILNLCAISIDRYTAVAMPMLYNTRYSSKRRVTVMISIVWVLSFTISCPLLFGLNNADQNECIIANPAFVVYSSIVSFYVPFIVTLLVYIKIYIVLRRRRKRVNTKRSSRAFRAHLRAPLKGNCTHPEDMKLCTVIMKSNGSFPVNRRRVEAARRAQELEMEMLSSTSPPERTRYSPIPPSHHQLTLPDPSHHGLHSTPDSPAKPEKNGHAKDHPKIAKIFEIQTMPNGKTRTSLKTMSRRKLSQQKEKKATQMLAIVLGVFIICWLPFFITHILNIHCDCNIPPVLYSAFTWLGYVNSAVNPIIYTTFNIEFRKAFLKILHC
Sequence of Gonadotropin-releasing hormone receptor (Homo sapiens) (P30968 whole entry, looked up): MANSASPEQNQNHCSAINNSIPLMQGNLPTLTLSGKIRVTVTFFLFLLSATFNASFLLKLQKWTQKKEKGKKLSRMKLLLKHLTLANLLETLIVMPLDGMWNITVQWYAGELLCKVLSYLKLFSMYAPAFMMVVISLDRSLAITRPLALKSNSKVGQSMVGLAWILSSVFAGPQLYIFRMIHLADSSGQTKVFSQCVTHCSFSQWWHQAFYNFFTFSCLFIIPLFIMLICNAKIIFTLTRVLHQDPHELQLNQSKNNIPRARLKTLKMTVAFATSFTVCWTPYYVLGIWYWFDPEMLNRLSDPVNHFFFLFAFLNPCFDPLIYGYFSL

NCCO
inactive and 32.4 µM (active): [8]
inactive and 36.3 µM (active): [7]
inactive and 27.3 µM (active): [2]
active: [13] 18.8 µM
not listed: [19] | [20]
inactive: all other assays above

Cc1cccc(N(C)C(=S)Oc2ccc3ccccc3c2)c1
active: [2] 21.7 µM
not listed: [11] | [12] | [13] | [14] | [16] | [20]
inactive: all other assays above

CC(=O)O[C@]1(C(C)=O)CC[C@H]2[C@@H]3C=C(C)C4=CC(=O)CC[C@]4(C)[C@H]3CC[C@@]21C
not listed: [9] | [11] | [12] | [13] | [14] | [15] | [16]
inactive: all other assays above

OCC#CCO
17 µM (active) and inactive: [13]
not listed: [14] | [20]
inactive: all other assays above

CC(C)(C)c1ccc(O)c(O)c1
active: [2] 63.2 µM and 8.63 µM
not listed: [10] | [11] | [20]
inactive: all other assays above

O=C(O)c1ccc(CO)o1
not listed: [11]
inactive: all other assays above

CC(C)c1cccc(O)c1
not listed: [14]
inactive: all other assays above

CC(=O)/C=C/c1ccco1
not listed: [11] | [14] | [15] | [19]
inactive: all other assays above

CC(N)CN (centres undefined)
not listed: [8]
inactive: all other assays above

Cc1sccc1Br
not listed: [12] | [18]
inactive: all other assays above

Cc1ccc2c(ccc3ccccc32)c1
not listed: [15]
inactive: all other assays above

CN(C)CCCN(C)CCCN(C)C
not listed: [15] | [19] | [20]
inactive: all other assays above

NCc1cccc(CN)c1
not listed: [13]
inactive: all other assays above

COC(OC)C(C)c1ccccc1 (centres undefined)
not listed: [20]
inactive: all other assays above

CCCCCCCCCCCCCCO
not listed: [20]
inactive: all other assays above
